Bioassay records from PubChem BioAssay.
ELG1 genotoxic = genotoxicity induction in ELG1-luciferase HEK293T cells; Potency, µM (highest dose often 46 µM), for the others: top-dose activity change, positive = activation, hits mostly activators; HEK293T ELG1-luciferase reporter, luminescence, 16 h; AID 504466; 330,000 tested, 1.3% active; also: % of control where 0% means no effect; nearly all actives have a fitted effect of over 60% in size
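Quantitative HTS format in 1536-well plates. HEK293T ELG1-luciferase reporter cells receive test compound and are incubated 16 hr at 37 °C, 5% CO2; ONE-Glo added, 30 min room temperature, then luminescence read.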
NPC1 promoter act = activators of NPC1 promoter; Huh7 NPC1 promoter luciferase reporter, 24 h; Potency, µM (highest dose often 9.22 µM), for inactives: at the top dose activation, usual class: activators; 320,000 tested, 2.4% active; AID 485313; also: % of control where 0% means no effect; nearly all actives have a fitted effect of over 60% in size
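Quantitative HTS used a cell-based reporter: Huh7 cells stably bearing the NPC1 promoter upstream of luciferase were treated with compounds for 24 h, and promoter activation was read as luminescence.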
SMN2 splice enh = enhancers of SMN2 splice variant expression | 210,000 tested, 2.8% active | HEK293 SMN2-luciferase splicing reporter, luminescence, 30-36 h | Potency, µM (doses to about 46.1 µM), inactives show at the highest dose activity change, positive = activation, most hits filed as activators | AID 1458; also: % of control where 0% means no effect; nearly all actives have a fitted effect of over 55% in size
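HEK293 cells carry an SMN2 […]–luciferase reporter in which exon 7 inclusion puts luciferase in frame. Cells were plated 10-12 h before compound addition, then incubated 30-36 h at 37C. ONE-Glo luminescence was read; sodium butyrate at 4.5 mM final served as control.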
FLuc modulator = firefly luciferase modulation, counter-screen for miR-21 project. P08659. 360,000 tested, 6.9% active. Potency, µM (top dose mostly 57.5 µM), without a hit: top-dose activity change, negative = inhibition, actives largely listed as inhibitors. purified FLuc, Km substrates, luminescence inhibition;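 also: plate controls were vehicle for no effect and reference inhibitor for full effect; nearly all actives have a fitted effect of over 55% in size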
Target sequence (P08659 whole entry, looked up): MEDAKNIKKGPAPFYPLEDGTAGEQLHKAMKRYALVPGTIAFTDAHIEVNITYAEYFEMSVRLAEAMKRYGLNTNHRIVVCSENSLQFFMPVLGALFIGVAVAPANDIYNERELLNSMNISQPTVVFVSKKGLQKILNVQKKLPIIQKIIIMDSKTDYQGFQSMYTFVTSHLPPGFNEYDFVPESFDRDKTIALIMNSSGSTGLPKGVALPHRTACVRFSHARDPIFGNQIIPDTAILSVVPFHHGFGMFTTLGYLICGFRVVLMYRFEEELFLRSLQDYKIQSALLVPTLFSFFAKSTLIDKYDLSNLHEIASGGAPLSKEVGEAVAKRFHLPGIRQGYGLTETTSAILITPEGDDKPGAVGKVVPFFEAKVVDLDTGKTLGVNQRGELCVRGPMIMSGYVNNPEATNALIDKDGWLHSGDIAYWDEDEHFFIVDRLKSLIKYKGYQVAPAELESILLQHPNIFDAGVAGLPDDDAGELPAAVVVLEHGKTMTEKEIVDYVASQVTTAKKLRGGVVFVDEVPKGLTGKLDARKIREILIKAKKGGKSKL
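Purified P. pyralis luciferase (10nM final) with 10uM D-luciferin and 10uM ATP (Km levels) in 50mM Tris acetate pH 7.5, 10mM Mg acetate, 0.01% Tween-20, 0.05% BSA; qHTS 6-point titration, ~60 µM downward; luminescence read.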
KinaseGlo FLuc = Kinase-Glo luciferase inhibition (counter-screen); Q27757; Kinase-Glo luciferase, ATP luminescence, 8 min; Potency, µM (top dose mostly 38.3 µM), without a hit: at the top dose activity change, negative = inhibition, hits mostly inhibitors; 200,000 tested, 0.28% active; AID 1379; also: % is scaled to controls: 0 for no effect and ±100 for the full control effect; nearly all actives have a fitted effect of over 60% in size
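Compound is pinned into ATP-containing buffer (10 uM ATP, imidazole pH 7.2, 7 mM MgCl2). Kinase-Glo luciferase reagent is then added. Light output is recorded following an 8-min room-temperature incubation.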
Rab9 prom act = Rab9 promoter activation; Huh7 Rab9 promoter-luciferase reporter, luminescence, 24 h; Potency, µM (doses to about 9.22 µM), for inactives: at the highest dose activation, negative = inhibition, most hits filed as activators; 320,000 tested, 2.8% active; AID 485297; also: % of control where 0% means no effect; nearly all actives have a fitted effect of over 60% in size
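Stable Rab9-luc Huh7, 1500 cells/well, 2 h settle; cmpd in DMSO, 24 h, 37 °C/5% CO2; luciferase reagent 10 min RT; luminescence.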
An asterisk follows results filed as active; ? = inconclusive; / = no result given; [ ] = remark or other dose. Most compounds without a hit are left out; they make up all but 7.3% or so of the library. Calls follow the shape of the dose curve; as a rule, active = well fitted curve in the direction sought with a large enough effect; inconclusive = small, poorly fitted or top-dose-only effect, or another doubt; inactive = no such curve, though single readings can be large; an effect the other way counts as inactive or inconclusive. Potency is read from the fitted curve at half-maximal effect.

SMILES	ELG1 genotoxic	NPC1 promoter act	SMN2 splice enh	FLuc modulator	KinaseGlo FLuc	Rab9 prom act
CC(=O)c1sc2nsc(SCCN3CCOCC3)c2c1N	6%	1%	/	-19%	/	16%
c1ccc(C2Nc3ccccc3-c3nc4ccccc4n32)nc1 (centres undefined)	2%	-6%	-8%	?	-1%	-1%
CCCN(CCC)C(=O)SCC	/	/	-6%	/	/	/
Cc1ccccc1-c1nnc(SCc2ccc(F)cc2)o1	?	?	-9%	15µM*	3%	24%
COC(=O)c1nnn(-c2ccccc2)c1N	-2%	-7%	24%	0%	-1%	-2%
COc1ccc(C(=O)N/N=C/C(Br)=C/c2ccccc2)cc1	-2%	9%	11%	3µM*	-2%	19%
Cc1ccc(C(=O)NCCc2ccncc2)cc1	?	?	?	21µM*	2%	?
COC(=O)C1(C(=O)OC)CC2=C[C@H](CC2=O)Cc2ccccc2[C@@H]1C[N+](=O)[O-]	/	/	8%	/	0%	/
O=C(Oc1cccc(Cl)c1)N1CCOCC1	-1%	0%	/	-2%	/	-1%
Oc1c(Br)cc(Cl)cc1C=Nc1ccc(N2CCOCC2)cc1	-5%	0%	/	17µM*	-6%	-6%
N#Cc1c(/N=C/c2ccc(-c3ccccc3C(=O)O)o2)sc2c1CCCC2	15µM*	1.8µM*	/	0.76µM*	/	0.71µM*
NC(=O)C1=CN(C2OC(COP(=O)(O)OP(=O)(O)OC[C@H]3O[C@@H](n4cnc5c(N)ncnc54)[C@H](OP(=O)(O)O)[C@H]3O)C(O)C2O)C=CC1 (some centres undefined)	/	/	14%	/	-14%	/
CC1(C)OC2CC3C4CC(F)C5=CC(=O)C=C[C@@]5(C)[C@@]4(F)C(O)C[C@@]3(C)[C@]2(C(=O)CO)O1 (some centres undefined)	/	/	-4%	/	-5%	/
COc1ccc(C)cc1NC(=O)c1oc2ccc(S(=O)(=O)N3CCC4(CC3)OCCO4)cc2c1C	/	/	/	3%	/	/
COc1ccc(NC(=O)CN2C(=O)CSC(C)C2=O)c(OC)c1 (centres undefined)	-2%	-3%	-4%	1%	0%	0%
COc1cc(/C=N/Nc2nc(N3CCCC3)nc(N3CCCC3)n2)ccc1O	-9%	-1%	8%	-18%	-3%	-2%
CCOC(=O)Nc1nnc(-c2ccc(OC)cc2)s1	?	21%	18%	4.8µM*	-6%	?
COc1ccc(-c2nc3c(c4c2C[C@H](c2ccccc2)OC4)CN(S(=O)(=O)c2ccc(C#N)cc2)CC3)c(C)c1	/	/	6%[9.22 µM]	/	-8%[7.66 µM]	/
Cn1c(-c2ccc(F)cc2)cnc1SCC(=O)N1CCCc2ccccc21	0%	-1%	-11%	?	2%	-6%
Cn1c(=N)n(CC(=O)c2ccc(Br)s2)c2ccccc21	2.5µM*	9%	?	8.5µM*	-6%	?
COc1cccc(Nc2ncnc3c2cnn3-c2cccc(C)c2)c1	5%	?	-9%	17µM*	-2%	?
O=C(COc1cccc2cccnc12)Nc1nccs1	?	?	?	12µM*	-29%	4µM*
Nc1ccc2nn(-c3cc([N+](=O)[O-])ccc3O)nc2c1	-4%	11%	/	0%	/	17%
COC(=O)c1sccc1S(=O)(=O)N(CC(=O)Nc1ccccc1C)c1ccc(Cl)cc1	/	/	/	-2%	/	/
CC(C)c1ccc(NC(=O)Cn2nnc(C(=O)NCc3ccc(Cl)cc3)c2N)cc1	/	/	/	3%	/	/
SMILES	ELG1 genotoxic	NPC1 promoter act	SMN2 splice enh	FLuc modulator	KinaseGlo FLuc	Rab9 prom act
NC(=S)n1[nH]c(-c2ccc([N+](=O)[O-])cc2)c(N=Nc2cccc(Cl)c2)c1=O	-20%	-14%	-62%	-17%	3%	-22%
CN(C(=O)CSc1nc(-c2ccccc2)no1)c1ccc(F)cc1	/	/	/	-6%	/	/
COc1ccc(-c2nc3cccc(C)n3c2NCc2ccco2)cc1OC	-12%	6%	21%	9.5µM*	2%	4%
Cn1cc(C(=O)Nc2ccc3c(c2)CCC3)cn1	?	23%	/	21µM*	-7%	30%
CCc1ccc(NC(=O)CN2C(=O)c3ccccc3Sc3ccc(C(=O)N4CCCC4)cc32)cc1	/	/	/	-14%	/	/
CC(=O)Nc1ccc(S(=O)(=O)Nc2nc3ccccc3s2)cc1	0%	-1%	21%	5%	-4%	0%
CCc1ccc(C(=O)Cc2cc3cccc(OC)c3oc2=O)cc1	13%	?	/	15µM*	/	?
c1ccc(CCNc2nc(-c3ccccn3)cs2)cc1	?	3.5µM*	?	6.7µM*	-3%	2µM*
COc1ccc(N=CC2=C(O)c3ccccc3C2=O)c(OC)c1	0.065µM*	?	-60%	0.076µM*	4.5µM*	0.71µM*
CCOc1ccc(NC(=O)C(C)n2c(=O)cc(-c3ccccc3)c3c(C)nn(C)c32)cc1 (centres undefined)	/	/	/	-3%	/	/
Cc1ccc(OCC(=O)Nc2cccc(O)c2)cc1C	?	?	-5%	5.4µM*	0%	?
CC1CN(C(=O)N2CCC(C(=O)NCc3cccs3)CC2)c2cc(Cl)ccc2O1 (centres undefined)	/	/	/	-1%	/	/
COc1ccc(NC(=O)c2c(C)oc3ccc(O)c(CN4CCCCCC4)c23)cc1Cl	/	/	-12%	-9%	/	/
NNc1ccc(Cl)c(C(=O)O)c1	?	1.3µM*	/	12µM*	/	1.3µM*
CN1CCN(c2ccccc2NC(=O)c2ccc(-c3ccccc3)cc2)CC1	-14%	0%	7%	-9%	3%	-10%
CC(C)(C)c1ccc(C2CC2C(=O)N/N=C\c2ccc[nH]2)cc1 (centres undefined)	22%	-40%	/	17µM*	-5%	-60%
CCOC(=O)Cc1cc(=O)n2[nH]c(-c3ccc(C)cc3)cc2n1	?	1%	-2%	19µM*	-2%	18%
CCOC(=O)c1sc(=NC(=O)c2ccc(Cl)s2)n(C)c1C	1.2µM*	?	7.9µM*	0.67µM*	-2%	?
O=C(O)c1ccc(NC(=S)NC(=O)c2ccc(-c3ccccc3)cc2)cc1	14%	21%	0%	6µM*	-2%	?
c1ccc(-c2ccc(-n3ccnc3)cc2)cc1	?	25%	/	24µM*	/	12%
C/C(=N\NC(=O)c1cccc(Br)c1)c1cccc(NC(=O)c2ccc(C)o2)c1	-2%	0%	-1%	17µM*	-1%	2%
CC(C)C(=O)Nc1ccccc1OCc1cc(=O)n2ccccc2n1	/	/	/	-8%	/	/
CN1/C(=C\C(=O)c2cccnc2)Sc2ccccc21	?	2.5µM*	14µM*	9.5µM*	-16%	2.2µM*
